4MU fluor – compound fluoresces in the 4-MU spectral region; compound autofluorescence, 340/450 nm, 4-MU equivalents; hits give high values; max dye-equivalent concentration, M; 59,000 compounds, 11% hits; in the data active means max dye-equivalent concentration above about 10 nM; inconclusive means mostly about 1.1 nM to 9.6 nM
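Compounds in 100 mM Tris, pH 8.0, incubated 15 min at room temperature, then fluorescence read at 340 nm excitation/450 nm emission. Signal converted to 4-MU dye-equivalent concentration using an on-plate six-point 4-MU standard curve.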
GBA activity – alters purified human glucocerebrosidase activity. 48,000 compounds, 1.1% hits. Potency, µM. purified enzyme, resorufin glucoside fluorescence (screen aimed at inhibitors), 20 min; in the data active means potency below about 15 µM; inconclusive means mostly about 16 µM to 33 µM;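 further: potency means the concentration at half of the fitted maximal effect; the screen sought inhibitors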
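Compounds titrated against 0.2 nM normal enzyme, 30 uM resorufin beta-D-glucopyranoside substrate, citrate/phosphate buffer with taurocholate and tween-20, pH 5.9. Reaction ran 20 min at room temperature; fluorescence (Ex 548/Em 600) gave AC50.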
AID923 – qHTS Assay for Allosteric/Competitive Inhibitors of Caspase-1: Spectroscopic Profiling in AFC Spectral Region; AID 923, 2007; Potency, µM (doses to about 57.5 µM), without a hit: at the top dose fluorescence increase, usual class: activators; 75,000 compounds, 1.1% hits; compound fluorescence, AFC spectral region (405/520 nm); further: potency means the concentration at half of the fitted maximal effect; 0% is about no effect
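Titrations up to 57 uM read every 20 sec for 3 min (405/520 nm) with 50 nM caspase 1 and 5 uM Ac-WEHD-AFC, pH 7.5 HEPES buffer. Fluorescence-vs-time intercept gave baseline, scaled against on-plate AFC standard.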
HADH2 inhib – inhibitors of human HADH2 dehydrogenase. recombinant HADH2, NADH fluorescence, beta-hydroxybutyryl-CoA. Potency, µM (series often up to 57.1 µM), for inactives: at the top dose activity change, negative = inhibition, most hits filed as inhibitors. 73,000 compounds, 3.4% hits. Q99714; further: potency means the concentration at half of the fitted maximal effect; on the % scale 0 is the no-effect control and ±100 the full control effect; nearly all actives have a fitted effect of over 60% in size
Target sequence (Q99714 whole entry, looked up, one chain of several): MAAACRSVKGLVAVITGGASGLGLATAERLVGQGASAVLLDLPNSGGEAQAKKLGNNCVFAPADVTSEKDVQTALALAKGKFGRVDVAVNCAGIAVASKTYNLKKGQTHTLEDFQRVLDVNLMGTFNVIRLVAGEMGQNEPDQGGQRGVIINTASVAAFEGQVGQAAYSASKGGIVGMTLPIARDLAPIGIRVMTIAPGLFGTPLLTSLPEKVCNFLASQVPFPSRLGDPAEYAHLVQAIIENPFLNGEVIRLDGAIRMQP
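Buffer 100 mM Tris-HCl pH 9.0/0.01% Tween-20; HADH2 20 nM; NAD+ 1 mM; beta-hydroxybutyryl-CoA 90 uM (all final). 15 min cpd preincubation, RT.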
HSD17B inh – HSD17B dehydrogenase inhibition; 75,000 compounds, 7.6% hits; recombinant HSD17B10, NADH fluorescence kinetic; Potency, µM (highest dose often 57.1 µM), for the others: top-dose activity change, negative = inhibition, most hits filed as inhibitors;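 further: the protocol describes HADH2 (HSD17B10) and not the HSD17B4 of the title; potency means the concentration at half of the fitted maximal effect; on the % scale 0 is the no-effect control and ±100 the full control effect; nearly all actives have a fitted effect of over 70% in size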
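Activity followed as NADH fluorescence increase (ex 360, em 450 nm) every 30 seconds for 4 min, using final 90 uM beta-hydroxybutyryl CoA and 1 mM NAD+. Recombinant His-tagged enzyme, 20 nM, pH 9.0 Tris buffer, 15 min compound preincubation.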
A350 autofl – compounds fluorescent in Alexa 350 spectral region. max dye-equivalent concentration, M. 59,000 compounds, 11% hits. Compound autofluorescence, 340/450 nm, Alexa 350 dye-equivalents; hits give high values; in the data active means max dye-equivalent concentration above about 10 nM; inconclusive means mostly about 1.1 nM to 9.6 nM
* hit, by the source's call; i = inactive; ? = inconclusive; . = no result shown; [ ] = remark or other dose. In the library only some 13% were active in any assay of this set; here they are far more common. Unless noted, the call rests on the fitted dose curve; in most records, active means well fitted curve in the direction sought with a large enough effect; inconclusive means small, poorly fitted or top-dose-only effect, or another doubt; inactive means no such curve, though single readings can be large; an effect the other way counts as inactive or inconclusive.

SMILES	4MU fluor	GBA activity	AID923	HADH2 inhib	HSD17B inh	A350 autofl
COc1ccc2c(c1)OCC(Cc1ccc(OC)c(OC(C)=O)c1)C2=O (stereo not given)	.	.	-1.3%	.	3.3%	.
C/C(CCN1CCCc2nc(C)c(C)cc21)=N\O[C@@H](C)c1cc(-c2c(C)cc(C)cc2C)no1	.	.	-0.8%[11.5 µM]	2.1%[11.4 µM]	-1.4%[11.4 µM]	.
CCOC(=O)CSC1=Nc2ccccc2C2=NC(CC(=O)NCc3ccc(OC)cc3)C(=O)N12 (stereo not given)	1.86e-08M*	>76.9	-1.2%	-16.2%	-16.2%	1.72e-08M*
Cc1cccc(-n2ncc3c(NCc4ccccn4)ncnc32)c1	i	>76.9	0.5%	27.0%	20µM*	?
c1ccc(CNn2c(N3CCOCC3)nc3ccccc32)cc1	.	.	1.6%	2.7%	4.3%	.
CCc1nc(N)nc(N)c1-c1ccc(Cl)cc1	i	.	1.2%	-5.0%	5.5%	i
CCOc1ccc2[nH]c(=O)c(CN(CC3CCCN3CC)C(=O)NCc3ccccc3)cc2c1 (stereo not given)	2.61e-07M*	>76.9	1.0%	-6.3%	31.6µM*	2.44e-07M*
CC(C)OCCCNc1ncnc2c1cnn2-c1ccccc1	i	.	.	.	.	i
Cc1cc(N2CCN(C)CC2)nc2ccc(NC(=O)c3ccc4c(c3)OCO4)cc12	1.94e-08M*	1.06*	-0.1%	-12.7%	111.1%	2.37e-08M*
COc1cc(Br)cc(CN2CCN(C/C=C/c3ccccc3)CC2)c1O	i	>76.9	-0.5%	-9.2%	-2.4%	i
Cc1cccc(-n2ncc3c(NCc4cccs4)ncnc32)c1	i	14.5*	0.2%	-7.6%	31.6µM*	i
Cc1ncc(CN=Cc2ccc(Cl)cc2)c(N)n1	i	.	0.9%[11.5 µM]	3.0%[11.4 µM]	2.5%[11.4 µM]	i
N#CCSc1ncnc2sc3c(c12)CCC3	4.6e-08M*	>76.9	1.7%	-4.1%	-19.9%	4.66e-08M*
Cc1cc(C)nc(NC(=O)c2ccc(OC(C)C)cc2)n1	i	.	.	.	.	i
COc1ccc([C@@H]2CC(=O)c3c(O)cc(O)cc3O2)cc1O	i	.	-0.5%	?	2.0%	i
Cc1cc(C)c2c(n1)nn1c(N3CCN(c4ccccc4)CC3)cc(C)nc21	1.5e-07M*	i	4.8%	10.8%	?	1.54e-07M*
CC(C)OCCCNC(=O)Cn1nc(-c2ccccc2)ccc1=O	i	>76.9	0.7%	5.3%	1.9%	i
Cc1cccc(NC(=O)CSc2nnc(-c3ccccc3C)o2)c1	i	>76.9	0.9%	17.7%	9.2%	i
COc1ccccc1CNc1ncncc1-c1ccc2c(c1)OCO2	i	.	0.0%	?	-25.5%	i
Cc1ccc(C(=O)C2=C(O)C(=O)N(CCCN(C)C)C23C(=O)N(C)c2ccccc23)o1 (stereo not given)	1.36e-08M*	>76.9	0.3%	1.9%	3.1%	?
S=c1[nH]c2ccc(Cl)cc2[nH]1	i	>76.9	-1.2%	3.16µM*	-20.9%	i
COc1ccc(NC(C)=O)cc1NC(=O)CCn1c(=O)sc2ccccc21	1.64e-08M*	>76.9	2.0%	-5.4%	-5.6%	1.87e-08M*
O=C(CCCn1c(=O)c2ccccc2n(Cc2ccccc2)c1=O)NCc1ccco1	i	>76.9	-0.5%	1.0%	8.8%	i
CCCCCCCCC1CO1 (stereo not given)	.	.	3.4%	-9.8%	-4.0%	.
COc1ccc(OCC(O)Cn2c(=N)n(Cc3ccccc3)c3ccccc32)cc1 (stereo not given)	i	13.8*	-1.7%	-6.0%	-3.2%	i
Cc1cc(NC(=O)CSC2=Nc3ccccc3C3=NC(Cc4ccccc4)C(=O)N23)n[nH]1 (stereo not given)	1.62e-08M*	>76.9	1.8%	3.9%	-27.0%	1.69e-08M*
O=C1CCC[C@@H](C2=CCCCC2=O)C1	.	.	-0.7%[11.5 µM]	1.4%[11.4 µM]	5.7%[11.4 µM]	.
Cc1cc(C)n2c(SCC#N)nnc2n1	.	.	3.7%	-5.2%	-2.3%	.
COC(=O)[C@@]1(Cc2ccc(F)cc2)[C@H]2c3cc(C(=O)N4CCCC4)n(CCc4ccc(OC)c(Br)c4)c3C[C@H]2CN1C(=O)c1ccccc1	.	.	1.3%	6.8%	18.2%	.

Assay outcomes as filed in PubChem.
